Screening data from PubChem BioAssay.
An excerpt weighted towards active compounds, which were near 1.2% of everything screened.
TR SRC2 fluor cs = counter-screen for TRb-SRC2 inhibitors: fluorescence interference; Potency, µM (series often up to 106 µM), inactives show at the top dose fluorescence change, negative = quenching; TRb/SRC2 Texas Red total fluorescence interference; 280,000 tested, 0.29% active; active = well fitted curve in either direction with a large enough effect; inconclusive = small, poorly fitted or top-dose-only effect; note: potency is the fitted concentration of half-maximal effect; % is set by controls: 0 for no effect and ±100 for the full control effect
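Flags fluorescent or light-absorbing compounds by total fluorescence, S + 2P, at 555 nm excitation and 632 nm emission. Mixture: 20 nM Texas Red SRC2 peptide, 0.6 uM human TRb LBD, 1 uM T3, 5% DMSO; compound exposure 5 h at ambient temperature.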
TRb SRC2 PPI = disrupts binding of human TR beta to SRC2; P10828; TRbeta-SRC2 peptide binding, fluorescence polarization; receptor liganded with 1 µM T3; Potency, µM (titrated, usually from 106 µM), without a hit: top-dose activity change, negative = inhibition, most hits filed as inhibitors; 280,000 tested, 0.065% active; AID 1469;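 note: potency is the fitted concentration of half-maximal effect; plate controls were bound peptide for no effect and peptide without receptor for full effect; nearly all actives have a fitted effect of over 50% in size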
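Polarization signal, normalized between peptide-alone and full complex controls, measured compound effects on T3-liganded human TRb LBD (0.6 uM) binding 20 nM Texas Red SRC2 peptide after 5 hr.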
VDR inh = blocks the human vitamin D receptor. P11473. Potency, µM, inactives show max response, negative = inhibition, hits mostly inhibitors. 400,000 tested, 0.93% active. VDR-SRC2-3 peptide fluorescence polarization, 2 h; note: potency is the fitted concentration of half-maximal effect; % is set by controls: 0 for no effect and ±100 for the full control effect
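Reagent solutions, kept cold and dark, are dispensed first; compounds are then pinned in at 23 nl, plates briefly spun, and incubated 2 h at ambient temperature. Inhibition of VDR–SRC2-3 peptide binding is read by fluorescence polarization.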
GCN5L2 inh-1 = blocks human GCN5L2 histone acetyltransferase; Q92830; GCN5L2 HAT assay, ThioGlo1 CoA-SH fluorescence; Potency, µM (top dose mostly 58.9 µM), for the others: at the top dose activity change, negative = inhibition, most hits filed as inhibitors; 390,000 tested, 0.21% active; AID 504327; note: potency is the fitted concentration of half-maximal effect; % is set by controls: 0 for no effect and ±100 for the full control effect
Target sequence (Q92830 whole entry, looked up): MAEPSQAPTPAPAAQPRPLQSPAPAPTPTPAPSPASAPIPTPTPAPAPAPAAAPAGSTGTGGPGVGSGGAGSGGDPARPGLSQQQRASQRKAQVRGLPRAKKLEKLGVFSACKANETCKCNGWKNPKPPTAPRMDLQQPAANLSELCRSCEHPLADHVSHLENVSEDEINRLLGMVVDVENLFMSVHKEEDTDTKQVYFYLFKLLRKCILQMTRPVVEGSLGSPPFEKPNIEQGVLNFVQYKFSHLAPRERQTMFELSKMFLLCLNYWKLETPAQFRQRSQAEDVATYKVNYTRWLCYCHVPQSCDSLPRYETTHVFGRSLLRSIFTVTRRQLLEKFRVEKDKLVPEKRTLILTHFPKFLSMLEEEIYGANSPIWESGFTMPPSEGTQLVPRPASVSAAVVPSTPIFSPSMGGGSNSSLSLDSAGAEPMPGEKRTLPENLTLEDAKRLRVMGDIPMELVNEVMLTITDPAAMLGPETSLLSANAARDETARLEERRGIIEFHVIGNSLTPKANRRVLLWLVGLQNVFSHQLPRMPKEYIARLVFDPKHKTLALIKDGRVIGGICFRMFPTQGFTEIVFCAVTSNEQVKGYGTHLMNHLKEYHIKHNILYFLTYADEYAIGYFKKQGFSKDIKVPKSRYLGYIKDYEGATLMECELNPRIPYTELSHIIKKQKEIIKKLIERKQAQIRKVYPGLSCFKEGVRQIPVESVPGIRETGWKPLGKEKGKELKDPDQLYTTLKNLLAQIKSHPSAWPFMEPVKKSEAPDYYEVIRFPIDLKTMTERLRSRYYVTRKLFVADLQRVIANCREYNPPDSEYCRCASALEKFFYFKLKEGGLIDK
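Compounds, pin-transferred from DMSO stocks, meet 20nM GCN5L2 for 15 min before the reaction begins with H3(1-25) peptide (75uM) and acetyl-CoA (70uM). Thiol-reactive ThioGlo1 reports CoA release over 20 min at room temperature.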
GoLoco inh red = inhibitors of human Gai1-RGS12 GoLoco interaction (red fluorophore); Gai1:RGS12 GoLoco peptide FP, rhodamine, 10 min; Potency, µM (top dose mostly 61.6 µM), for inactives: at the highest dose activity, negative = inhibition, actives largely listed as inhibitors; 230,000 tested, 0.44% active; active = well fitted inhibition curve with a large enough effect, not every such curve was filed as active; inactive = no such curve, though single readings can be large or run the other way; note: potency is the fitted concentration of half-maximal effect; % is set by controls: 0 for no effect and ±100 for the full control effect; nearly all actives have a fitted effect of over 30% in size
GCN5L2 inh-2 = confirmation of human GCN5L2 histone acetyltransferase inhibitors. GCN5L2 HAT, ThioGlo1 CoA fluorescence, 20 min. shares compounds with GCN5L2 inh-1. AID 588347. Potency, µM, most hits filed as inhibitors. 140 tested, 70% active
VDR inh confirm = confirmation of human vitamin D receptor inhibitors | VDR-coactivator inhibition assay, qHTS confirmation | Potency, µM, hits mostly inhibitors | 840 tested, 89% active | shares compounds with VDR inh; note: potency is the fitted concentration of half-maximal effect
VDR FP = VDR (human) coactivator binding inhibition, fluorescein polarization | shares compounds with VDR inh | VDR-coactivator binding, fluorescein fluorescence polarization | Potency, µM (series often up to 57.1 µM), for inactives: at the highest dose activity change, negative = inhibition, most hits filed as inhibitors | 840 tested, 48% active | AID 602200; note: potency is the fitted concentration of half-maximal effect
VDR bla = inhibits human VDR in beta-lactamase reporter cells | shares compounds with VDR inh | VDR beta-lactamase reporter cells, FRET ratio; cells co-treated with VDR agonist LG190178 | Potency, µM (titrated, usually from 46.1 µM), inactives show at the top dose activity change, negative = inhibition, most hits filed as inhibitors | 840 tested, 23% active | AID 602202; note: potency is the fitted concentration of half-maximal effect; % is set by controls: 0 for no effect and ±100 for the full control effect
VDR cytotox = cell toxicity, VDR inhibitor hit counter-screen; Potency, µM (titrated, usually from 48.3 µM), for inactives: at the top dose activity change, negative = cytotoxicity, actives largely listed as cytotoxic; shares compounds with VDR inh; cytotoxicity counter-screen, cell viability, qHTS; 840 tested, 18% active; AID 602204;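 note: potency is the fitted concentration of half-maximal effect; plate controls were DMSO for no effect and high-concentration cycloheximide for full effect; nearly all actives have a fitted effect of over 75% in size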
* hit, by the source's call; u = inconclusive; x = no result shown; ! = a repeat was not active; [ ] = dose if it differs, or a comment. Unless noted, calls come from the whole dose curve; as a rule, active = well fitted curve in the direction sought with a large enough effect; inconclusive = small, poorly fitted or top-dose-only effect, or another doubt; inactive = no such curve, though single readings can be large; an effect the other way counts as inactive or inconclusive.

SMILES	TR SRC2 fluor cs	TRb SRC2 PPI	VDR inh	GCN5L2 inh-1	GoLoco inh red	VDR inh confirm	VDR FP	VDR bla	VDR cytotox	others
COc1cccc2c1NC(C(=O)O)C1CC=CC21 (configuration not stated)	u	-19.0%	-17.8%	11.2µM*	19.1%	x	x	x	x	GCN5L2 inh-2=u
O=c1c2ccccc2sn1-c1cc(S(=O)(=O)N2CCOCC2)ccc1N1CCOCC1	x	x	17.8µM*!	1.58µM*	3.55µM*	x	x	x	x	GCN5L2 inh-2=4.08*
COc1ccccc1S(=O)(=O)N1CCN(c2nc(-c3cccs3)nc3ccccc23)CC1	x	x	-22.2%	x	x	x	x	x	x
O=C(/C=C/c1ccco1)Nc1scc(-c2ccccc2)c1C(=O)O	-0.3%	2.5%	-15.0%	u	-9.2%	x	x	x	x	GCN5L2 inh-2=u
COc1cc(NC(=O)C(c2ccccc2)c2ccccc2)c(C(=O)O)cc1OC	x	x	0.3%	-4.7%	x	x	x	x	x
CCOC(=O)c1sc(NC(=O)CSc2nnc(Cc3ccccc3)o2)c(C#N)c1C	-2.4%	8.2%	12.6µM*	u	12.5%	2.99*	u	73.1%	-2.3%	GCN5L2 inh-2=10.2*
Nc1c(C(=O)N2CCCCC2)sc(=S)n1-c1ccccc1	-1.9%	-23.9%	u	u	-37.8%	7.08*	7.08µM*	-7.8%	0.6%	GCN5L2 inh-2=u
CS(=O)(=O)c1ccc(C(=O)OCc2nnc(-c3ccc(Cl)cc3)o2)cc1[N+](=O)[O-]	-4.1%	-15.4%	25.1µM*	-2.1%	5.4%	5.62*	2.24µM*	14.6µM*	u
CCn1c2ccccc2c2nc3cc(S(=O)(=O)N4CCOCC4)ccc3nc21	-9.4%	-5.2%	28.2µM*	u	-39.5%	5.97*	u	10.0%	u	GCN5L2 inh-2=u
CC1=NN(c2ccccc2)C(=O)/C1=C/c1ccc(Cl)cc1	x	x	79.4µM*	-28.2%	x	15*	u	4.5%	9.2%
CCC(C)Sc1ccc(-c2nc3ccc(C)cn3c2NC2CCCCC2)cc1 (configuration not stated)	x	x	-29.2%	20µM*	x	x	x	x	x	GCN5L2 inh-2=u
CCCCC(CC)COC(=O)CS (configuration not stated)	-0.2%[201 µM]	6.5%[201 µM]	x	x	x	x	x	x	x
CCCCCCCN	-1.8%	-1.1%	x	x	6.4%	x	x	x	x
CCCC[C@H](NC(=O)[C@H](CC(C)C)NC(=O)[C@@H](Cc1c[nH]c2ccccc12)NC(=O)[C@H](Cc1ccccc1)NC(=O)[C@@H](Cc1c[nH]c2ccccc12)NC(=O)[C@H](CC(N)=O)NC(=O)[C@@H](Cc1c(Cl)cccc1Cl)NC(=O)[C@@H]1CCCN1C(=O)[C@H](Cc1ccccn1)NC(=O)[C@@H]1CCCN1C(=O)[C@H](N)CCCCNC(=O)c1cccnc1)C(N)=O	5.6%	4.2%	6.3%	12.3%	x	x	x	x	x
O=C(CCN1CCN(c2ccc([N+](=O)[O-])cc2)CC1)c1ccc(Cl)cc1	x	x	25.1µM*	-0.8%	x	26.7*	12.6µM*	12.3%	u
CCS(=O)(=O)c1ncc(Cl)c(C(=O)Nc2ccc(S(=O)(=O)N(C)c3ccccc3)cc2)n1	-13.0%	1.7%	u	-17.2%	x	4.47*	u	u	7.52µM*
COc1ccc(COC(=O)N/N=C2/C[C@@H](O)[C@@H](O)[C@@H]3[C@@H]4C(=O)N(C5CCCCC5)C(=O)[C@H]4CC[C@@H]23)cc1	-32.4%[11.2 µM]	-2.0%[11.2 µM]	x	x	x	x	x	x	x
CS(=O)(=O)c1ncc(Cl)c(C(=O)Nc2ccc(OC(F)F)cc2)n1	x	x	10µM*	-4.2%	x	8.44*	8.91µM*	u	13µM*
N#CC1=C(N)C(C#N)(C#N)[C@H](c2cccnc2)[C@H]2CN(C(=O)OCc3ccccc3)CC=C12	4.5%	-2.8%	12.6µM*	-2.7%	7.0%	26.7*	u	33.1%	12.5%
Nc1ccc(OCc2ccccc2)cc1[N+](=O)[O-]	x	x	2.7%	x	x	x	x	x	x
CC1=NN(c2cccc(C(=O)O)c2)C(=O)/C1=C\C=C/c1ccccc1	-2.5%	0.9%	u	-19.4%	-2.9%	3.16*	3.16µM*	8.2µM*	u
CC1=NN(c2nc(-c3ccc(C)cc3)cs2)C(=O)C1N=Nc1ccccc1O (configuration not stated)	-6.2%	-4.3%	13.5%	-6.2%	60.0%	x	x	x	x
CC(=O)c1ccc(-c2nc3ccccc3n2C)o1	-2.6%	-5.1%	7.2%	u	17.6%	x	x	x	x	GCN5L2 inh-2=18.2*
O=C(O)c1cccc(Nc2ccc3nonc3c2[N+](=O)[O-])c1	x	x	-2.8%	-18.3%	x	x	x	x	x
CC1=NOC(=O)/C1=C\c1ccc(-c2cccc(Cl)c2)o1	-10.2%	10.6%	u	u	39.7%	x	x	x	x	GCN5L2 inh-2=u
SMILES	TR SRC2 fluor cs	TRb SRC2 PPI	VDR inh	GCN5L2 inh-1	GoLoco inh red	VDR inh confirm	VDR FP	VDR bla	VDR cytotox	others
CCCCCCCCCCC(C)=O	2.3%	1.4%	0.1%	0.5%	x	x	x	x	x
O=C(NCc1ccccc1)c1nc(S(=O)(=O)Cc2ccc(F)cc2)ncc1Cl	-1.3%	7.4%	31.6µM*	-5.7%	x	3.16*	7.94µM*	20.6µM*	18.9µM*
COc1ccc(C(=O)OC(C(=O)c2ccc(C)cc2)c2ccccc2)cc1 (configuration not stated)	0.3%	5.1%	-15.6%	-11.5%	-9.5%	x	x	x	x
C=CCn1c(Sc2ncc([N+](=O)[O-])s2)n[nH]c1=O	-2.9%	-6.4%	28.2µM*	u	-7.5%	15*	u	25.9µM*	u
CCOC(=O)Cc1csc(NC(=O)CSc2nnnn2-c2ccc(F)cc2)n1	-4.1%	4.4%	5.8%	-4.0%	3.0%	x	x	x	x
O=C(OCCN1C(=O)c2cccc3c(N4CCOCC4)ccc(c23)C1=O)c1cccc(Cl)c1	-3.4%	1.8%	9.5%	u	38.3%	x	x	x	x	GCN5L2 inh-2=u
CC[C@H]1CN(C)[C@H]2Cc3c([nH]c4ccccc34)C(=O)C[C@H]1[C@H]2C(=O)OC	x	x	x	x	3.6%[14.2 µM]	x	x	x	x
Nc1ccc(N2CCCC2)c(S(=O)(=O)Nc2cccc(C(F)(F)F)c2)c1	x	x	39.8µM*	-9.8%	x	10.6*	u	-4.3%	17.4%
CC1=NOC(=O)/C1=C\c1ccc(-c2ccccc2Br)o1	-2.6%	4.9%	12.6µM*	12.6µM*	23.7%	9.47*	u	u	u	GCN5L2 inh-2=11.5*
Cc1ccc(S(=O)(=O)CCC(=O)Nc2cccc(C)c2)cc1	-1.6%	-3.0%	-12.6%	-2.0%	0.2%	x	x	x	x
